Measured values: PubChem BioAssay (Tox21)
Values joined by “and” are separate entries in the source; they are usually repeats but may differ in a detail not shown here. Identical values can stand only once. Inconclusive results are not listed. A call without a number means that no potency is given here. More than one record can exist for a structure, and the calls need not agree. Active and inactive are the calls of the source. Unless noted, calls come from the whole dose curve; as a rule, active = well fitted curve in the direction sought with a large enough effect in the repeat runs; inconclusive = weak or mixed curves; inactive = no such curve, though single readings can be large; an effect the other way counts as inactive or inconclusive.

Key:
[1] = qHTS assay to identify small molecule agonists of the peroxisome proliferator-activated receptor delta (PPARd) signaling pathway - cell viability counter screen (AID 743211); note: nearly all actives have a fitted effect of over 55% in size; note: potency is the fitted concentration of half-maximal effect
Method in brief: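 Read-out: CellTiter-Glo luminescence, 30 min RT, measured in the same wells as the beta-lactamase reporter. Cells: GeneBLAzer PPAR delta UAS-bla HEK293H, 3000 cells/well, compound exposure 17 h at 37C.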

[2] = qHTS assay to identify small molecule antagonists of the peroxisome proliferator-activated receptor delta (PPARd) signaling pathway - cell viability counter screen (AID 743213); note: nearly all actives have a fitted effect of over 50% in size; note: potency is the fitted concentration of half-maximal effect
Method in brief: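 Cytotoxicity counter screen: CellTiter-Glo luminescence read 30 min after addition, in the same wells as the reporter assay. There, PPARd UAS-bla HEK293H cells (3000/well) were treated 17 h at 37 C with compound and 300 nM L165041.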

[3] = qHTS assay to identify small molecule agonists of the farnesoid-X-receptor (FXR) signaling pathway - cell viability counter screen (AID 743218); note: nearly all actives have a fitted effect of over 45% in size; note: potency is the fitted concentration of half-maximal effect
Method in brief: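 In GeneBLAzer FXR-UAS-bla HEK 293T cells, compounds act for 16 h at 37 C. Cell viability is then scored in the reporter wells by CellTiter-Glo, 30 min at RT, luminescence.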

[4] = qHTS assay to identify small molecule antagonists of the farnesoid-X-receptor (FXR) signaling pathway - cell viability counter screen (AID 743221; active = well fitted cell-killing curve with a large enough effect in the repeat runs, not every such curve was filed as active; note: nearly all actives have a fitted effect of over 50% in size; note: potency is the fitted concentration of half-maximal effect)
Method in brief: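 HEK 293T FXR-bla cells, 5 h pre-incubation; compound + CDCA 50 uM final, 16 h, 37 C; beta-lactamase FRET read first, then CellTiter-Glo luminescence, 30 min RT.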

[5] = qHTS assay to identify small molecule agonists of the vitamin D receptor (VDR) signaling pathway - cell viability counter screen (AID 743224); note: nearly all actives have a fitted effect of over 50% in size; note: potency is the fitted concentration of half-maximal effect
Method in brief: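 VDR-bla cell line, quantitative HTS format; 16 h compound incubation (37C, 5% CO2); ATP-based CellTiter-Glo luminescence measured in the reporter assay wells.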

[6] = qHTS assay to identify small molecule antagonists of the vitamin D receptor (VDR) signaling pathway - cell viability counter screen (AID 743225); note: nearly all actives have a fitted effect of over 50% in size; note: potency is the fitted concentration of half-maximal effect
Method in brief: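 Viability counter screen run in the same wells as the beta-lactamase reporter assay: HEK 293T VDR-UAS-bla cells, 16 h compound exposure at 37C with 3 nM (final) 1-alpha,25-dihydroxyvitamin D3. CellTiter-Glo luminescence, 30 min, room temperature.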

[7] = qHTS assay to identify small molecule agonists of the endoplasmic reticulum stress response signaling pathway - cell viability counter screen (AID 1159517; calls by dose curve; note: nearly all actives have a fitted effect of over 50% in size; note: potency is the fitted concentration of half-maximal effect)
Method in brief: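 Counter-screen wells were identical to the reporter wells. Cells were plated at 1,500 per well and dosed for 5 hr, then read for luminescence 30 min after CellTiter-Glo addition.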

[8] = qHTS assay to identify small molecule antagonists of the retinoid-related orphan receptor gamma (ROR-gamma) signaling pathway - cell viability counter screen (AID 1159520); note: nearly all actives have a fitted effect of over 50% in size; note: potency is the fitted concentration of half-maximal effect
Method in brief: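 Tet-on ROR gamma CHO cells were given compounds for 2 hr, then doxycycline hyclate at 1 uM final, and incubated 16 hr at 37 C. Viability was measured as ATP content by CellTiter-Glo luminescence.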

[9] = biological target: Nuclear receptor ROR-gamma (Homo sapiens) (UniProt P51449); assay: qHTS assay to identify small molecule antagonists of the retinoid-related orphan receptor gamma (ROR-gamma) signaling pathway (AID 1159521; note: nearly all actives have a fitted effect of over 50% in size; note: potency is the fitted concentration of half-maximal effect)
Method in brief: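 Luminescence readout (ONE-Glo, 30 min RT) after 16 h doxycycline induction; loss of signal scored as antagonism. CHO cells with TET-inducible RORγ and RORE-LUC reporter; compounds added 2 h before 1 uM final doxycycline.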

[10] = qHTS assay to identify small molecule agonists of the AP-1 signaling pathway - cell viability counter screen (AID 1159525; calls by dose curve; note: nearly all actives have a fitted effect of over 55% in size; note: potency is the fitted concentration of half-maximal effect)
Method in brief: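 AP-1-bla ME-180 cells in Opti-MEM with 0.5% dialyzed FBS, compound exposure 5 h at 37 C in 15-point titration. Viability read in the same wells as ATP content by CellTiter-Glo luminescence, normalised to tetra-n-octylammonium bromide and DMSO controls.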

[11] = qHTS assay to identify small molecule agonists of the endoplasmic reticulum stress response signaling pathway (AID 1159516; active = well fitted activation curve with a large enough effect in the signal ratio in the repeat runs, not every such curve was filed as active; the % refers to the signal ratio)
Method in brief: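 ER stress element reporter (bla) in HeLa. 1,500 cells/well, overnight attachment; 5 hr compound; 2 hr RT substrate; dual-emission fluorescence.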

[12] = qHTS assay to identify small molecule agonists of the AP-1 signaling pathway (AID 1159526; calls by dose curve)
[13] = biological target: Peroxisome proliferator-activated receptor delta (Homo sapiens) (UniProt Q03181); assay: qHTS assay to identify small molecule agonists of the peroxisome proliferator-activated receptor delta (PPARd) signaling pathway (AID 743212; calls by dose curve)
Method in brief: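 Quantitative high-throughput agonist screen in a HEK293H beta-lactamase reporter line under UAS control. Compounds in DMSO, at 37 C. Fluorescence read after 2 h with FRET substrate at room temperature.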

[14] = biological target: Peroxisome proliferator-activated receptor delta (Homo sapiens) (UniProt Q03181); assay: qHTS assay to identify small molecule antagonists of the peroxisome proliferator-activated receptor delta (PPARd) signaling pathway (AID 743215; active = well fitted inhibition curve with a large enough effect in the signal ratio in the repeat runs, not every such curve was filed as active; the % refers to the signal ratio;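 note: cells stimulated with agonist L165041 at 300 nM final during compound exposure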; note: potency is the fitted concentration of half-maximal effect)
Method in brief: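 Antagonist-mode beta-lactamase reporter screen: HEK293H cells with UAS-bla under PPARd control, stimulated by 300 nM L165041 (final) alongside test compound for 17 h at 37 C, then FRET fluorescence after 2 h substrate incubation.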

[15] = biological target: Bile acid receptor (Homo sapiens) (UniProt Q96RI1); assay: qHTS assay to identify small molecule antagonists of the farnesoid-X-receptor (FXR) signaling pathway (AID 743217; active = well fitted inhibition curve with a large enough effect in the signal ratio in the repeat runs, not every such curve was filed as active; the % refers to the signal ratio)
Method in brief: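 Beta-lactamase reporter under UAS control in HEK 293T cells; compound exposure 16 h at 37 °C in the presence of chenodeoxycholic acid (50 uM final); signal from B/G FRET substrate after 2 h at room temperature.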

[16] = biological target: Bile acid receptor (Homo sapiens) (UniProt Q96RI1); assay: qHTS assay to identify small molecule agonists of the farnesoid-X-receptor (FXR) signaling pathway (AID 743220; active = well fitted activation curve with a large enough effect in the signal ratio in the repeat runs, not every such curve was filed as active; the % refers to the signal ratio)
Method in brief: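 Beta-lactamase reporter under UAS control in GeneBLAzer FXR HEK 293T cells (5000/well) measured with LiveBLAzer FRET substrate after 2 h at room temperature. Compound exposure lasted 16 h at 37C.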

[17] = biological target: Vitamin D3 receptor (Homo sapiens) (UniProt P11473); assay: qHTS assay to identify small molecule agonists of the vitamin D receptor (VDR) signaling pathway (AID 743222; calls by dose curve)
Method in brief: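 Agonist activity measured in VDR-bla reporter cells. Exposure 16 h, 37C, 5% CO2; detection by B/G FRET substrate, 2 h RT.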

[18] = biological target: Vitamin D3 receptor (Homo sapiens) (UniProt P11473); assay: qHTS assay to identify small molecule antagonists of the vitamin D receptor (VDR) signaling pathway (AID 743223; active = well fitted inhibition curve with a large enough effect in the signal ratio in the repeat runs, not every such curve was filed as active; the % refers to the signal ratio; note: potency is the fitted concentration of half-maximal effect)
Method in brief: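 Beta-lactamase reporter read-out: FRET substrate fluorescence after 2 h at room temperature, following 16 h exposure of VDR-bla cells to test compound plus 3 nM (final) 1alpha,25-dihydroxyvitamin D3 agonist at 37C.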

[19] = biological target: Retinoic acid receptor RXR-alpha (Homo sapiens) (UniProt P19793); assay: qHTS assay to identify small molecule agonists of the RXR signaling pathway (AID 1159527; calls by dose curve; note: nearly all actives have a fitted effect of over 35% in size)
Method in brief: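 Agonist mode; 9-cis retinoic acid positive control. HEK 293T UAS-bla reporter cells, 2% charcoal-stripped FBS, 16 hr compound exposure at 37 C/5% CO2. LiveBLAzer B/G FRET substrate 2 hr RT; ex 405, em 460/530 nm.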

[20] = qHTS assay to identify small molecule agonists of the NFkB signaling pathway - cell viability counter screen (AID 1159515; calls by dose curve; note: potency is the fitted concentration of half-maximal effect; nearly all actives have a fitted effect of over 55% in size)
Method in brief: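 Viability in NFkB-bla ME-180 cells was measured by CellTiter-Glo luminescence, 30 min room temperature, in wells already treated 5 hr with compounds and read for reporter FRET.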

Retinoic acid receptor RXR-alpha (Homo sapiens), sequence (P19793 whole entry, looked up): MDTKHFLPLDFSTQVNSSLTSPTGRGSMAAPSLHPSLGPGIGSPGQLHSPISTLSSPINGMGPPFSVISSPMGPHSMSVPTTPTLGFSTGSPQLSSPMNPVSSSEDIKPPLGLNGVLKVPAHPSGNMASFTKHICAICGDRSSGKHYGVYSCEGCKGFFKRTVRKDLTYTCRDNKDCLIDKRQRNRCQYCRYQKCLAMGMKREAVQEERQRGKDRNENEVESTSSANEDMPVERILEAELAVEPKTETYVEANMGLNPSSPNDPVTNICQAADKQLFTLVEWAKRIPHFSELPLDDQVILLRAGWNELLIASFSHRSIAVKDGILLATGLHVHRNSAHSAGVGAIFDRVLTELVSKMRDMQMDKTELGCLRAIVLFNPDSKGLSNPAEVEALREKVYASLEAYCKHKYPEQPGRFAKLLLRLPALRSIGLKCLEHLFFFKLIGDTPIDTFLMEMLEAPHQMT
Peroxisome proliferator-activated receptor delta (Homo sapiens), sequence (Q03181 whole entry, looked up): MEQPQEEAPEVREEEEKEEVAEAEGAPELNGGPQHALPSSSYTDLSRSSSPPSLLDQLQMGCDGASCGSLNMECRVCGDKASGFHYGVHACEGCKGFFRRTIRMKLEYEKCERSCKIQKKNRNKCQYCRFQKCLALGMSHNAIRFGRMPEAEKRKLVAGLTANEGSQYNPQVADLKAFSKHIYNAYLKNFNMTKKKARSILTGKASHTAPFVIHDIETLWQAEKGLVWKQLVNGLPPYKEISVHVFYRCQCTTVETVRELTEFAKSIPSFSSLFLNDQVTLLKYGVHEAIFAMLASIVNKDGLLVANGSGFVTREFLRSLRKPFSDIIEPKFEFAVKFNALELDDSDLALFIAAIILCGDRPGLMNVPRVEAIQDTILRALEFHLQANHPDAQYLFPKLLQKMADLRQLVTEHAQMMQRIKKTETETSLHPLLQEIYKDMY
Vitamin D3 receptor (Homo sapiens), sequence (P11473 whole entry, looked up): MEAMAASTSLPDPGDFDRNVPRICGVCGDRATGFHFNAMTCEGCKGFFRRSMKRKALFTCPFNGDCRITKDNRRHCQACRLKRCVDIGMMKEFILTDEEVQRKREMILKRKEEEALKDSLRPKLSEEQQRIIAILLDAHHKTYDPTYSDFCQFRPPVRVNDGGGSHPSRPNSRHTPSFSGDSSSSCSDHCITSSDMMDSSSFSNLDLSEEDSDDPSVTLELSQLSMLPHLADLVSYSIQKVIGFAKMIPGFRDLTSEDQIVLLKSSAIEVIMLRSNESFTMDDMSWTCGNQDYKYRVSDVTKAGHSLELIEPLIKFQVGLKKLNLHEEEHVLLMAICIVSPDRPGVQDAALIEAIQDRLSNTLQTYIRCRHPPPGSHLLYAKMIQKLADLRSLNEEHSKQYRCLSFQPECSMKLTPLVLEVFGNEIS
Bile acid receptor (Homo sapiens), sequence (Q96RI1 whole entry, looked up): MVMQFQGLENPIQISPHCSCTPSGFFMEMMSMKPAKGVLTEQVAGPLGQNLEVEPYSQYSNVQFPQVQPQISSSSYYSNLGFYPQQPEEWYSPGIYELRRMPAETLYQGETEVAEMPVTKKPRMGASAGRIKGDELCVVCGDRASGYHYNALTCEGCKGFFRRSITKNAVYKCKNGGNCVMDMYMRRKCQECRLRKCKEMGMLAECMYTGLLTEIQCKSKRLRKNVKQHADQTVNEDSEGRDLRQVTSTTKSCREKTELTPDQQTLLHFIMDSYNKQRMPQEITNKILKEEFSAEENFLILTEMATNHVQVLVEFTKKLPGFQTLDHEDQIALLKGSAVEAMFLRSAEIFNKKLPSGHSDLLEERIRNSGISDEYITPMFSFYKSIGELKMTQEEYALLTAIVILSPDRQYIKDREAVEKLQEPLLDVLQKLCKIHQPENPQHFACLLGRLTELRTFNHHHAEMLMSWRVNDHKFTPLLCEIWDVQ

| Compound | Potency [1] | Potency [2] | Potency [3] | Potency [4] | Potency [5] | Potency [6] | Potency [7] | Potency [8] | Potency [9] | Potency [10] | outcome [11] | Potency [12] | Potency [13] | Potency [14] | Potency [15] | Potency [16] | Potency [17] | Potency [18] | Potency [19] | Potency [20] |
| --- | --- | --- | --- | --- | --- | --- | --- | --- | --- | --- | --- | --- | --- | --- | --- | --- | --- | --- | --- | --- |
| CCCCC(CC)CN=C(N)NC(N)=NCCCCCCN=C(N)NC(N)=NCC(CC)CCCC (stereo unspecified) | 6.68 µM (active) | 8.41 µM (active) | 13.3 µM (active) | 21.1 µM (active) | 23.7 µM (active) | 7.56 µM (active) | 16.9 µM (active) | 26.6 µM (active) | 26.6 µM (active) | 10.7 µM (active) |  |  |  |  |  |  |  |  |  |  |
| COC(=O)C1=C(C)NC(C)=C(C(=O)OCC(C)C)C1c1ccccc1[N+](=O)[O-] (stereo unspecified) | 21.9 µM (active) and inactive | 21.9 µM (active) and inactive | inactive | inactive | 27.5 µM (active) | inactive | inactive | 43.3 µM (active) and inactive |  | 24.5 µM (active) and inactive | inactive | inactive |  |  |  |  |  |  |  |  |
| N#CC1(c2ccc(F)cc2)CCC(=O)CC1 | inactive | inactive | inactive | inactive | inactive | inactive | inactive | inactive | inactive | inactive | inactive | inactive | inactive | inactive | inactive | inactive | inactive | inactive | inactive |  |
| C[C@H]1[C@H]2CC[C@H]3[C@@H]4CC=C5C[C@@H](N(C)C)CC[C@]5(C)[C@H]4CC[C@]23CN1C | inactive | inactive | inactive | inactive | inactive | inactive | inactive | inactive | inactive | inactive | inactive | inactive |  |  | inactive | inactive | inactive | inactive | inactive |  |
| Cc1ccc(O)c(C(C)(C)C)c1 | 21.8 µM (active) and inactive | 27.5 µM (active) | 24.5 µM (active) and inactive | 43.6 µM (active) | 19.5 µM (active) | 21.8 µM (active) | inactive | inactive | inactive |  | inactive |  | inactive | inactive |  |  | inactive | 13.8 µM (active) | inactive |  |
| NC(=O)C1(N2CCCCC2)CCN(CCCN2c3ccccc3CCc3ccc(Cl)cc32)CC1 | 11.9 µM (active) | 18.8 µM (active) | 11.9 µM (active) | 29.8 µM (active) | 29.8 µM (active) | 21.3 µM (active) |  |  |  |  |  |  |  | 29.8 µM (active) |  |  |  |  |  | 26.8 µM (active) |
| NC(=NCCCCCCN=C(N)/N=C(\N)Nc1ccc(Cl)cc1)/N=C(\N)Nc1ccc(Cl)cc1 |  | 19.8 µM (active) [middle of 4 runs] |  | 19.4 µM (active) and 43.4 µM (active) |  | 35.3 µM (active) [middle of 4 runs] |  | 54 µM (active) and 54.2 µM (active) and inactive |  | 34.3 µM (active) and inactive | inactive | inactive |  |  |  |  |  |  |  |  |
| CCCCCCCCCCC=O | inactive | inactive | inactive | inactive | inactive | inactive | inactive | inactive | inactive |  | inactive | inactive | inactive | inactive |  |  | inactive | inactive | inactive |  |
| CCCCCOC(=O)CCCC | inactive | inactive | inactive | inactive | inactive | inactive | inactive | inactive | inactive | inactive | inactive | inactive |  |  | inactive | inactive | inactive | inactive | inactive |  |
| CC(=O)OCC(C)OC(C)=O (stereo unspecified) | inactive | inactive |  | inactive | inactive | inactive | inactive | inactive | inactive | inactive | inactive | inactive | inactive | inactive | inactive | inactive | inactive | inactive | inactive |  |
| CC[C@H](c1ccc(O)cc1)[C@@H](CC)c1ccc(O)cc1 | 54.9 µM (active) | inactive |  | inactive | inactive |  | inactive | inactive | 54.5 µM (active) and inactive | 54.9 µM (active) and inactive | inactive | inactive | inactive | inactive |  | inactive | inactive |  |  |  |
| CCCCCCOC(=O)c1ccc(O)cc1 | 38.9 µM (active) and inactive |  | inactive | inactive |  |  | 49 µM (active) | inactive | inactive |  | inactive |  | inactive |  |  | inactive | inactive |  | inactive |  |
| CCc1cc(SCc2sc(-c3ccc(C(F)(F)F)cc3)nc2CN2CCN(c3ccc(OC)cc3)CC2)ccc1OCC(=O)O | 7.76 µM (active) | 5.49 µM (active) | 7.76 µM (active) | 19.5 µM (active) | 19.5 µM (active) | 7.76 µM (active) | 54.9 µM (active) | 30.6 µM (active) | 13.7 µM (active) | 43.6 µM (active) |  |  |  |  |  |  |  |  |  |  |
| NNC(=O)c1cccc(C(=O)NN)c1 | inactive | inactive | inactive | inactive | inactive | inactive | inactive | inactive | inactive | inactive | inactive | inactive | inactive | inactive | inactive | inactive | inactive |  | inactive |  |
